High-throughput results (PubChem BioAssay)
Most compounds without a hit are left out; they make up all but 0.77% or so of the library.
Mtb RmlCD inh – M. tuberculosis RmlC/RmlD inhibition; inhibition, % at 3.6 µM; actives 0.03% (n = 160,000); P9WH09+P9WH11; RmlC+RmlD coupled enzyme assay, percent inhibition; primary screen in compound mixtures; in the data active means inhibition mostly above about 34%, no sharp cut-off
Target sequence (P9WH09 whole entry, looked up): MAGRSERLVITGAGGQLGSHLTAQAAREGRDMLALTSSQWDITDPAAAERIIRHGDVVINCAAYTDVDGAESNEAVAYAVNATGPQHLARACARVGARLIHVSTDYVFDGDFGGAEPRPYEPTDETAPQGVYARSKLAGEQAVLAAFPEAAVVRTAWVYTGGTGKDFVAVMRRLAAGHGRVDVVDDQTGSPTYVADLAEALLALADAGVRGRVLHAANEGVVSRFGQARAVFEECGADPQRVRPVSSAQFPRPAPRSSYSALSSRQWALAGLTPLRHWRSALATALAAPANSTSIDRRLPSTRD
Target sequence (P9WH11 whole entry, looked up): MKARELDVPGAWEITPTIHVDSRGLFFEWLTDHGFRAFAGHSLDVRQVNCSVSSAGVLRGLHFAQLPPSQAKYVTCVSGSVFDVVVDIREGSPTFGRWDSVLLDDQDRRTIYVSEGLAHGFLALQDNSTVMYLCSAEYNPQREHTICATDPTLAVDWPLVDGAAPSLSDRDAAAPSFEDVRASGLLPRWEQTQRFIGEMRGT
RecA splice inh – inhibitors of M. tuberculosis RecA intein splicing; P9WHJ3; cell-free RecA intein splicing, fluorescence; inhibition, % (no concentration beside the values); actives 0.75% (n = 290,000); AID 2221; in the data active means inhibition above about 30%;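 further: 0% = vehicle wells and 100% = reference inhibitor control wells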
* marks the source's active call; other numbers are inactive results; . = no result shown.

SMILES | Mtb RmlCD inh | RecA splice inh
CCC(NC(=O)c1ccccc1O)c1ccccc1 (stereo not given) | -1.4 | 4.2
O=c1c(Cl)c(N/N=C/c2ccc(Br)cc2)cnn1-c1ccccc1 | 2.1 | 4.2
O=C(Nc1cccc(Cl)c1N1CCCCC1)c1ccc2c(c1)OCCO2 | 1.7 | 3.5
CC(=O)[C@@H]1[C@@H]2C(=O)N(c3ccccc3F)C(=O)[C@@H]2[C@H]2c3ccccc3C=NN12 | 4.3 | -3.4
CCOC1OC(=O)C(Cl)=C1Nc1ccccc1C (stereo not given) | . | -1.6
CC(=O)C1=C(c2ccccc2)OC(N)=C(C#N)C1c1ccc(O)cc1 (stereo not given) | 0.1 | -0.7
Cc1nccn1-c1c([N+](=O)[O-])c(=O)n(C)c2ccccc12 | -5.3 | 44.8*
O=C(CN(C(=O)Cn1nnc(-c2cccs2)n1)c1cnc2ccccc2c1)NCC1CCCO1 (stereo not given) | 2.6 | 0.8
Cc1ccc(-c2cc(C(F)F)nc(S(C)(=O)=O)n2)cc1 | -14.0 | 46.4*
CCOC(=O)Cc1[nH]nc2c1C(C1C=CCCC1)C(C#N)=C(N)O2 (stereo not given) | . | 3.3
O=C(O)CC1S/C(=N/N=C/c2ccc(-c3ccc(Cl)cc3[N+](=O)[O-])o2)NC1=O (stereo not given) | . | 70.1*
Cc1ccccc1Nc1c([N+](=O)[O-])cncc1[N+](=O)[O-] | . | 14.7
Cc1csc(NC(=O)C2CCCN(S(=O)(=O)c3cnc[nH]3)C2)n1 (stereo not given) | -1.9 | -0.1
CCSc1nnc2ccc(-c3cccs3)nn12 | -9.3 | -0.9
NNC(=O)COc1cccc(Oc2ccccc2)c1 | 4.8 | 0.7
CC(=O)Nc1sc(N/N=C/c2ccc(N(C)C)cc2)nc1-c1ccc(C)cc1 | 63.6* | -1.9
Cc1noc(C)c1CSCC(=O)Oc1ccc(N(C)S(=O)(=O)c2ccc(Cl)cc2)cc1 | . | 40.1*
O=C(CS(=O)(=O)c1ccccc1)c1cc2cc(F)ccc2oc1=O | . | 0.5
O=C1/C(=C/c2ccccc2F)SC(=S)N1CC(=O)N1CCCCC1c1cccnc1 (stereo not given) | . | 32.4*
Cc1ccc(C(=O)O)cc1S(=O)(=O)N1CCCC1 | . | -1.9
Cc1ccc(/C(=N/Nc2nc3ccccc3s2)C2=C(O)c3ccccc3C2=O)cc1 | 5.9 | 19.4
O=C(CN(C(=O)CNC(=O)c1ccco1)c1ccc2c(c1)OCCO2)NC1CCCC1 | 3.5 | 0.5
CC(C)(C)c1[nH]nc2c1C(c1ccncc1)C(C#N)=C(N)O2 (stereo not given) | -8.2 | 1.2
CCS(=O)(=O)N1CCN(c2ccc(C(=O)NC34CC5CC(CC(C5)C3)C4)cc2[N+](=O)[O-])CC1 | -10.8 | -1.1
Nc1nc(N)c(C=Nc2ccc(Br)cc2)c(Nc2ccc(Br)cc2)n1 | -34.8 | -2.7
SMILES | Mtb RmlCD inh | RecA splice inh
O=C1CC(c2cccnc2)=NN1c1ccccc1 | 6.4 | 64.4*
C/C(CC(=O)N1CCN(C=O)CC1)=N\NC(=O)c1ccc(Cl)cc1 | 5.2 | 3.0
Cc1cccc(CSC(Nc2ccc(F)cc2)=C(C#N)C#N)c1 | 2.7 | 53.1*
Nc1nc(-c2ccc3c(c2)OCCO3)cs1 | 4.2 | -2.0
CCOC(=O)C(C)Sc1ncnc2c1nnn2-c1ccc(F)cc1 (stereo not given) | . | 36.9*
COc1ccc(CC(=O)N/N=C(\C)CC(=O)Nc2ccc(N(C)C)cc2)cc1 | . | -0.4
O=C(Cc1ccc(Cl)cc1)NCCc1c[nH]c2ccccc12 | . | 1.5
CCc1[nH]nc2c1C(c1cccc(OC(=O)N3CCOCC3)c1)C(C#N)=C(N)O2 (stereo not given) | 5.0 | 69.5*
CCN(CC)CCn1c(SCC(=O)Nc2ccc(F)cc2)nc2c(sc3ccccc32)c1=O | 7.1 | 1.9
Cc1cc(C)c2c(N)c(C(=O)N/N=C/c3cccs3)sc2n1 | 54.9* | -4.8
CCCCOC(=O)Nc1ccc(N(C)C)cc1 | 1.7 | 3.2
O=C(NOC(=O)c1c(F)cccc1Cl)c1ccc(Cl)c(Cl)c1 | . | 4.6
Cn1c(=O)[nH]c(=O)c2c1nc(SCC(=O)O)n2CCc1ccccc1 | . | -1.8
COc1ccc(NC(=O)CCCCCN2C(=O)c3cccc([N+](=O)[O-])c3C2=O)c(OC)c1 | . | -1.8
Cc1c(NC(=O)CN2C(=O)C(=O)c3ccccc32)c(=O)n(-c2ccccc2)n1C | 5.1 | 0.8
CCn1nc(-c2ccccc2)nc2c(=O)n(C)c(=O)nc1-2 | . | 94.5*
COc1ccc(/C=N/NC(=O)c2cccnc2)cc1COc1ccc([N+](=O)[O-])cc1 | 3.8 | -0.7
O=C(Nc1nc2ccccc2s1)c1cc(-c2ccco2)nc2ccccc12 | 37.1* | 0.5
Cc1nc2ccccc2c(=O)n1-c1cccc([N+](=O)[O-])c1 | . | -1.5
O=C(CCl)c1ccc2c(c1)CCN2C(=O)C1CC1 | 5.9 | 60.4*
CCCc1[nH]nc2c1C(c1ccc(OC(=O)N3CCOCC3)c(OC)c1)C(C#N)=C(N)O2 (stereo not given) | 11.8 | 42.2*
Cc1ccc(-c2[nH]nc3c2C(c2ccoc2)C(C#N)=C(N)O3)cc1C (stereo not given) | 38.5 | 92.3*
COc1ccc(CCN2CCCn3c2nc2c3c(=O)[nH]c(=O)n2C)cc1OC | . | -0.9
C[C@@H]1CC=C[C@H]2[C@H]1C(=O)N(Cc1ccccc1)[C@H]2c1ccc(F)c(Br)c1 | . | 32.4*
CCCCCCOC(=O)c1ccccc1NC(=O)/C=C/C(=O)O | -4.0 | 66.9*
SMILES | Mtb RmlCD inh | RecA splice inh
O=C(O)/C(=C\c1cccs1)Sc1nnc(-c2ccc(F)cc2)o1 | -11.2 | 0.4
CCO/C=C1\C(=O)N(c2ccccc2)C(=O)c2ccccc21 | 10.9 | .
Cc1nc2ccccc2c2c1C(=O)N(C(C)C)C2=O | -4.4 | 41.1*
Cc1cc(C)n(CCNC(=O)C2CCC(=O)N(Cc3ccc(Cl)cc3)C2)n1 (stereo not given) | . | 0.5
O=C1c2ccccc2C(=O)C1c1ccc(Br)cc1 | . | -2.9
O=C(NCC(=O)N(c1ccc2c(c1)OCCO2)C(C(=O)NC1CCCC1)c1ccco1)c1ccco1 (stereo not given) | 1.4 | -3.1
O=c1[nH]c(/C=C\c2cccnc2)c([N+](=O)[O-])c(=O)[nH]1 | . | 1.5
Cc1ccc(-n2nc(C)c3c2OC(N)=C(C#N)C3c2ccoc2)cc1 (stereo not given) | . | 71.1*
C[C@@H]1CC=C[C@H]2[C@H]1C(=O)N(Cc1ccccc1)[C@H]2c1ccc(F)c(/C=C/c2ccccc2)c1 | . | 2.6
COc1ccc(CC(=O)NN2C(=O)c3ccccc3C2=O)cc1 | 1.9 | -3.1
O=c1nc2s/c(=C\c3ccc(-c4ccccc4[N+](=O)[O-])o3)c(=O)n2nc1-c1ccccc1 | 3.7 | 64.5*
CN(C(=O)c1cc(S(=O)(=O)N2CCCCC2)c[nH]1)C1CCCCC1 | . | -0.7
COc1ccc(NC(C)=O)cc1S(=O)(=O)Nc1ccc(OCc2ccccc2)cc1 | . | 5.6
Cc1ccc(-c2csc(NC(=O)CSc3nc(C)cc(=O)[nH]3)n2)cc1 | -7.6 | 5.1
CC(C)(C)c1[nH]nc2c1C(c1ccoc1)C(C#N)=C(N)O2 (stereo not given) | . | 56.4*
CC(C)c1nc(SCC(=O)N2CCCc3ccccc32)c2c(=O)n(C)c(=O)n(C)c2n1 | 7.8 | -6.4
O=C(Nc1ccc(OC(=O)c2cccs2)cc1)c1ccco1 | 6.5 | 1.4
CS(=O)(=O)c1ccc(C(=O)Nc2ccc(N3CCOCC3)cc2)c(Cl)c1 | -8.0 | 0.9
